# Experimental data taken from PubChem BioAssay.
# Values joined by “and” are separate entries in the source; they are usually repeats but may differ in a detail not shown here. Equal entries are not always repeated. Active and inactive are the calls of the source.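 How the source made its calls, unless noted: active means normalized viability below 100% at a tested concentration; inactive means the rest.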
# Tests used:
# [1] = Wnt pathway potentiators raising nuclear beta-catenin – imaging, WNT3A-conditioned medium, mouse C2C12, NPC library, primary screen (AID 1117326; in the data active means nuclear beta-catenin stimulation mostly above about 4.2%, no sharp cut-off; inactive means mostly below about 10%); settings: stronger effect = higher value
# [2] = stimulators of insulin release from INS-1E, primary screen, cell-based, 5 mM glucose, NPC library (AID 1117329;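 active means compound raises insulin release from rat beta cells at 5 mM glucose, no numeric limit stated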); settings: rat INS-1E insulin secretion, at 10 µM, stronger effect = higher value
# [3] = growth inhibition of GSK3B-pretreated HCT116 cells – cell-based, CellTiter-Glo, 0.2 to 20 µM (AID 1117336;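 active means compounds lowering colon cancer cell viability after pretreatment blocking the GSK3B kinase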); settings: HCT116 viability after GSK3B inhibitor, at 20 µM, stronger effect = higher value
# [4] = inhibition of endothelial tube formation, primary screen, imaging, VEGF stimulated, CD31 staining, tube area, NPC library (AID 1117340;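 active means compound that reduces growth-factor-driven endothelial tube area in a mixed cell culture, no cutoff stated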); settings: VEGF-stimulated ADSC/ECFC co-culture, at 10 µM, stronger effect = higher value
# [5] = GLP1 release stimulators, primary, NCI-H716, NPC library (AID 1117341;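 active means compound raises GLP1 secretion from the human gut endocrine cells, with no numeric limit stated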); settings: NCI-H716 cells, at 10 µM, stronger effect = higher value
# [6] = HCT116 colon cancer cell growth inhibition, primary screen, CellTiter-Glo luminescence, NPC library (AID 1117342;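 active means compounds that lower survival of HCT116 colon cancer cells in the luminescence readout, no numeric limit stated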); settings: at 20 µM (top of the series)
# [7] = reduced SW480 viability measured with CellTiter-Glo, NPC library, primary (AID 1117343;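 active means compounds that lower viability of the colon cancer cells in the luminescence readout, with no numeric limit stated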); settings: CellTiter-Glo luminescence; at 20 µM (top of the series)
# [8] = NPC library primary testing for decreased DLD-1 cell viability via CellTiter-Glo (AID 1117346;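 active means compounds that lower survival of DLD-1 colon cancer cells in the luminescence readout, no cutoff given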); settings: DLD-1 viability, CellTiter-Glo luminescence; at 20 µM (top of the series)
# [9] = biological target: 6-phosphogluconate dehydrogenase, decarboxylating (Homo sapiens) (UniProt P52209); experiment: inhibition of human phosphogluconate dehydrogenase – biochemical, recombinant enzyme, NADPH absorbance, primary screen (AID 1159550;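 active means at least 20% inhibition of 6-phosphogluconate dehydrogenase activity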); settings: recombinant 6PGD, NADPH absorbance 341 nm; at 10 µM; stronger effect = higher value
# [10] = modulation of C. elegans fzo-1 (AID 1259413; call rule not given here;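 further: fzo-1 mutant C. elegans worms in liquid wells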); settings: C. elegans fzo-1 modulator screen, mean read-out; stronger effect = higher value
# [11] = EMT-state selective cytotoxicity in co-culture – imaging, PC-3E GFP, TEM4-18 mCherry, primary screen (AID 1345086;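 active means compounds killing one labelled cell type while sparing the other, by normalised counts and ratio limits, not self-fluorescent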;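 on all read-outs here: cells exposed to compound for 72 h before imaging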;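 on red/green cell ratio (normalised): normalised mesenchymal count divided by normalised epithelial count so high means epithelial killing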); settings: PC-3E GFP / TEM4-18 mCherry co-culture, imaging cell counts, at 1 µM; for red/green cell ratio (normalised): actives lie on both sides, counts scaled to control wells, 1 = unselective
# [12] = MELAS cybrid and Rieske KO viability enhancers – cell-based, MELAS cybrids, Rieske KO mouse fibroblasts, CellTiter-Glo, primary screen (AID 1508586;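 active means mean z-score across replicates of 1.96 or higher in either the MELAS or the Rieske mutant cell line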;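 further: z relative to plate mean and SD of compound and empty wells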); settings: low glucose
# [13] = biological target: NAD(+) hydrolase SARM1 (Homo sapiens) (UniProt Q6SZW1); experiment: blocking NAD cleavage by SARM1 SAM-TIR – cell lysate, NAD-Glo luminescence (AID 1508614;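 active means compound whose remaining NAD level is above about 45 nM, limit read from the data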); settings: SAM-TIR HEK293T lysate NADase, at 1 µM, stronger effect = higher value
# [14] = biological target: Mitogen-activated protein kinase 7 (Homo sapiens) (UniProt Q13164); experiment: Gal4-ERK5 driven luciferase induction – cell-based, HTS, primary screen (AID 1508626;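 active means luciferase signal above three times the same-plate solvent-only control wells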;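 further: luciferase driven by Gal4-ERK5 fusion binding five Gal4 sites before minimal TATA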); settings: HeLa Gal4-ERK5 transactivation, 18 h, at 5 µM, stronger effect = higher value
# F380Y = experiment: BK channel mutant inhibitors and activators – cell-based, U2OS BacMam, thallium flux, beta subunits, selectivity assay, profiling panel (AID 1259406;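 active means thallium flux through the channel raised or lowered by more than 3 SD from vehicle-only wells, actives on both sides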;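 further: initial slope of Thallos dye fluorescence rise after thallium is added; log ratio against the mean of 0.3% DMSO vehicle wells on the same plate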); settings: U2OS BacMam BK variants, at 30 µM
# F380Y/beta1 = experiment: as above; settings: U2OS BacMam BK variants, at 30 µM
# F380Y/beta2Delta = experiment: as above; settings: U2OS BacMam BK variants, at 30 µM
# [15] = drug combination growth inhibition, ovarian cancer – cell-based, oncology-focused library, rucaparib conditional, profiling panel (AID 1508598); settings: patient-derived ovarian cancer cells, CellTiter-Glo viability, 144 h, stronger effect = lower value
# [16] = measured here: epithelial PC-3E GFP cell survival
# [17] = measured here: mesenchymal TEM4-18 mCherry cell survival
# [18] = MELAS cybrid survival, CellTiter-Glo 48 h, stronger effect = higher value
# [19] = Rieske KO mouse fibroblast survival, CellTiter-Glo 72 h
# NAD(+) hydrolase SARM1 (Homo sapiens), sequence (Q6SZW1 whole entry, looked up, the tested form may be a part): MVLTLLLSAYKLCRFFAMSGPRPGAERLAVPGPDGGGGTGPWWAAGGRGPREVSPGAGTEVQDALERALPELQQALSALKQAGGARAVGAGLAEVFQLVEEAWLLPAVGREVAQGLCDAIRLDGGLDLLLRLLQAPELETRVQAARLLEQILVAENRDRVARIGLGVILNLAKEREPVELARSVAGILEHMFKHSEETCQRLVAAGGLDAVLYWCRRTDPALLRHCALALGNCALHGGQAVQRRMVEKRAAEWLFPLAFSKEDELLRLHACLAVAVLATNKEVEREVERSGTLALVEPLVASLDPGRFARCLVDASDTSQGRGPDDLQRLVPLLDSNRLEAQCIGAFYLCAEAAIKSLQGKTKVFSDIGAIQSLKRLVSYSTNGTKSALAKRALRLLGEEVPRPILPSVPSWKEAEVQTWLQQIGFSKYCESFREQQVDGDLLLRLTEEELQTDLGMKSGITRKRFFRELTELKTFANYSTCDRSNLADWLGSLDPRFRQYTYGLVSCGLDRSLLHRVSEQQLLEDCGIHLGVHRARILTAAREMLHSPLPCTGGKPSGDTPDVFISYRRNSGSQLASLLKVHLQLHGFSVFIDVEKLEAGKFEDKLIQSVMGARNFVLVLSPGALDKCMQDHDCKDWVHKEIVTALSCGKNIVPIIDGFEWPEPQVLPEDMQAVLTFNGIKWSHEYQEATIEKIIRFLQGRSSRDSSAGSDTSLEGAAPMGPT
# Mitogen-activated protein kinase 7 (Homo sapiens), sequence (Q13164 whole entry, looked up, the tested form may be a part): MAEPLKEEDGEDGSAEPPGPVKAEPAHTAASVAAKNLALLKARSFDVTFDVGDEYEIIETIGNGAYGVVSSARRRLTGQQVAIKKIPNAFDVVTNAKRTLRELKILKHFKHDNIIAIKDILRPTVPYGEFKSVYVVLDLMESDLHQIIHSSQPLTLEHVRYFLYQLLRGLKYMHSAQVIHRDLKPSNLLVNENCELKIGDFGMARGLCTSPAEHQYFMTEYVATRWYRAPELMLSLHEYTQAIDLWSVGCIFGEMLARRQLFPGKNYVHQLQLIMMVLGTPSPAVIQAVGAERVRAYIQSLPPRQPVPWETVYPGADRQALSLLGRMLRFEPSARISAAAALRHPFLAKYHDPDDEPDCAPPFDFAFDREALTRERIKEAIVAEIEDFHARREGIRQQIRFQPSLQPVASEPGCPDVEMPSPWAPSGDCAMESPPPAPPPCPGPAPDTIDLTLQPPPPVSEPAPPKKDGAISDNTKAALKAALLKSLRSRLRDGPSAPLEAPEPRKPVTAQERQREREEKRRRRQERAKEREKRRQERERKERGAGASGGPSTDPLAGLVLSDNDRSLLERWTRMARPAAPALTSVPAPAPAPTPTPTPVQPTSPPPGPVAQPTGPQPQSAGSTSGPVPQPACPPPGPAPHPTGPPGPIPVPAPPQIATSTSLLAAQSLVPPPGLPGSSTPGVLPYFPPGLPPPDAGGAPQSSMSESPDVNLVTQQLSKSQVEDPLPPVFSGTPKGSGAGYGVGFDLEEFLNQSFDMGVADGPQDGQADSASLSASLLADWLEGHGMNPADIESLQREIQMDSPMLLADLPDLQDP
# 6-phosphogluconate dehydrogenase, decarboxylating (Homo sapiens), sequence (P52209 whole entry, looked up): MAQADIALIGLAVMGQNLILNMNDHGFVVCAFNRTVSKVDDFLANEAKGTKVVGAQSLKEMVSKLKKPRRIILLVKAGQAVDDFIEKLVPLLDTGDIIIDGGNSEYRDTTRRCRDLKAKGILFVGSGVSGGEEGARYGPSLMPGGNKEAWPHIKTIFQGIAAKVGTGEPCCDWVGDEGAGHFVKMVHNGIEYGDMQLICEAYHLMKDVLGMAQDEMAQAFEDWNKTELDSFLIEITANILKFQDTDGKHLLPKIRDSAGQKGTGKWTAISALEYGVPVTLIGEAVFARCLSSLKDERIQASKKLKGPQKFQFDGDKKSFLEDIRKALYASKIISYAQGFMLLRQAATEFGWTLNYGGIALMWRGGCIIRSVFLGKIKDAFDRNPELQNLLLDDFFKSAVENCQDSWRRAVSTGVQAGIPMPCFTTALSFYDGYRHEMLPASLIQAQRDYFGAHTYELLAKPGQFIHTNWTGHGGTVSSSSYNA
smiles,measurement,setting,value
CCc1nc(N)nc(N)c1-c1ccc(Cl)cc1,nuclear beta-catenin stimulation,[1]; at 10 µM,72.4% (active)
same,nuclear beta-catenin stimulation,"[1]; stimulation, at 2 µM",69.7%
same,insulin secretion stimulation,[2],1.3% (inactive)
same,viability decrease,[3],18.7% (inactive)
same,tube area decrease,[4],16.8% (inactive)
same,GLP1 secretion stimulation,[5],-0.3% (inactive)
same,inhibition of viability,[6],56.7% (active)
same,viability decrease (inhibition),[7],95.5% (active)
same,viability decrease (inhibition),[8],35% (inactive)
same,inhibition,[9],5.34% (inactive)
same,mean signal,[10],234 (inactive)
same,red/green cell ratio (normalised),[11],0.84 (inactive)
same,normalised cell number,[11]; [16],0.9
same,normalised cell number,[11]; [17],0.75
same,z-score,[12]; [18],-0.337 (inactive) and 1.11 (inactive)
same,z-score,[12]; [19],0.731 and -0.178
same,remaining NAD,[13],10 nM (inactive)
same,luciferase signal,[14],104 AU (inactive)
same,log fold change Tl+ flux,F380Y,0.0572 (inactive)
same,log fold change Tl+ flux,F380Y/beta1,-0.116 (inactive)
same,log fold change Tl+ flux,F380Y/beta2Delta,0.0521 (inactive)
Cc1ccccc1C(OCCN(C)C)c1ccccc1 (stereo not given),nuclear beta-catenin stimulation,[1]; at 10 µM,0.6% (inactive)
same,nuclear beta-catenin stimulation,"[1]; stimulation, at 2 µM",1.7%
same,insulin secretion stimulation,[2],39.3% (active)
same,viability decrease,[3],-86.6% (inactive)
same,tube area decrease,[4],2.8% (inactive)
same,GLP1 secretion stimulation,[5],2.1% (inactive)
same,inhibition of viability,[6],8.67% (inactive)
same,viability decrease (inhibition),[7],45.8% (inactive)
same,viability decrease (inhibition),[8],-5% (inactive)
same,inhibition,[9],5.27% (inactive)
same,mean signal,[10],231 (inactive)
same,red/green cell ratio (normalised),[11],1.09 (inactive)
same,normalised cell number,[11]; [16],0.78
same,normalised cell number,[11]; [17],0.85
same,z-score,[12]; [18],-0.259 (inactive) and -1.08 (inactive)
same,z-score,[12]; [19],-0.358 and 0.0536
same,remaining NAD,[13],10 nM (inactive)
same,luciferase signal,[14],40 AU (inactive)
same,log fold change Tl+ flux,F380Y,0.0933 (inactive) and 0.0755 (inactive)
same,log fold change Tl+ flux,F380Y/beta1,0.00351 (inactive) and 0.0509 (inactive)
same,log fold change Tl+ flux,F380Y/beta2Delta,0.0734 (inactive) and 0.0188 (inactive)
Cc1ccc(-c2cc(C(F)(F)F)nn2-c2ccc(S(N)(=O)=O)cc2)cc1,nuclear beta-catenin stimulation,[1]; at 10 µM,8.6% (inactive)
same,nuclear beta-catenin stimulation,"[1]; stimulation, at 2 µM",0.5%
same,insulin secretion stimulation,[2],-0.6% (inactive)
same,viability decrease,[3],-9.9% (inactive)
same,tube area decrease,[4],1.2% (inactive)
same,GLP1 secretion stimulation,[5],0.7% (inactive)
same,inhibition of viability,[6],49% (inactive)
same,viability decrease (inhibition),[7],66.6% (active)
same,viability decrease (inhibition),[8],50.1% (active)
same,inhibition,[9],13.7% (inactive)
same,mean signal,[10],242 (inactive)
same,red/green cell ratio (normalised),[11],1.22 (inactive)
same,normalised cell number,[11]; [16],1.08
same,normalised cell number,[11]; [17],1.32
same,z-score,[12]; [18],-0.312 (inactive) and 1.24 (inactive) and 1.08 (inactive)
same,z-score,[12]; [19],1.13 and 1.16 and 1.29
same,viability,"[15]; at 0.000305 µM, OCI-C5x cells, with rucaparib 10 µM, 100% = cells with rucaparib alone",113% (inactive)
same,viability,"[15]; at 0.000305 µM, OCI-C5x cells, without rucaparib",107% (inactive)
same,viability,"[15]; at 0.000305 µM, OCI-P5x cells, with rucaparib 20 µM, 100% = cells with rucaparib alone",84.7% (active)
same,viability,"[15]; at 0.000305 µM, OCI-P5x cells, without rucaparib",92.4% (active)
same,viability,"[15]; at 0.00122 µM, OCI-C5x cells, with rucaparib 10 µM, 100% = cells with rucaparib alone",104% (inactive)
same,viability,"[15]; at 0.00122 µM, OCI-C5x cells, without rucaparib",111% (inactive)
same,viability,"[15]; at 0.00122 µM, OCI-P5x cells, with rucaparib 20 µM, 100% = cells with rucaparib alone",91.7% (active)
same,viability,"[15]; at 0.00122 µM, OCI-P5x cells, without rucaparib",91.9% (active)
same,viability,"[15]; at 0.00488 µM, OCI-C5x cells, with rucaparib 10 µM, 100% = cells with rucaparib alone",118% (inactive)
same,viability,"[15]; at 0.00488 µM, OCI-C5x cells, without rucaparib",107% (inactive)
same,viability,"[15]; at 0.00488 µM, OCI-P5x cells, with rucaparib 20 µM, 100% = cells with rucaparib alone",93.8% (active)
same,viability,"[15]; at 0.00488 µM, OCI-P5x cells, without rucaparib",94% (active)
same,viability,"[15]; at 0.0195 µM, OCI-C5x cells, with rucaparib 10 µM, 100% = cells with rucaparib alone",115% (inactive)
same,viability,"[15]; at 0.0195 µM, OCI-C5x cells, without rucaparib",120% (inactive)
same,viability,"[15]; at 0.0195 µM, OCI-P5x cells, with rucaparib 20 µM, 100% = cells with rucaparib alone",96.2% (active)
same,viability,"[15]; at 0.0195 µM, OCI-P5x cells, without rucaparib",88.2% (active)
same,viability,"[15]; at 0.0781 µM, OCI-C5x cells, with rucaparib 10 µM, 100% = cells with rucaparib alone",114% (inactive)
same,viability,"[15]; at 0.0781 µM, OCI-C5x cells, without rucaparib",117% (inactive)
same,viability,"[15]; at 0.0781 µM, OCI-P5x cells, with rucaparib 20 µM, 100% = cells with rucaparib alone",96.7% (active)
same,viability,"[15]; at 0.0781 µM, OCI-P5x cells, without rucaparib",94.3% (active)
same,viability,"[15]; at 0.313 µM, OCI-C5x cells, with rucaparib 10 µM, 100% = cells with rucaparib alone",117% (inactive)
same,viability,"[15]; at 0.313 µM, OCI-C5x cells, without rucaparib",110% (inactive)
same,viability,"[15]; at 0.313 µM, OCI-P5x cells, with rucaparib 20 µM, 100% = cells with rucaparib alone",66.1% (active)
same,viability,"[15]; at 0.313 µM, OCI-P5x cells, without rucaparib",56.6% (active)
same,viability,"[15]; at 1.25 µM, OCI-C5x cells, with rucaparib 10 µM, 100% = cells with rucaparib alone",113% (inactive)
same,viability,"[15]; at 1.25 µM, OCI-C5x cells, without rucaparib",124% (inactive)
same,viability,"[15]; at 1.25 µM, OCI-P5x cells, with rucaparib 20 µM, 100% = cells with rucaparib alone",109% (inactive)
same,viability,"[15]; at 1.25 µM, OCI-P5x cells, without rucaparib",105% (inactive)
same,viability,"[15]; at 5 µM, OCI-C5x cells, with rucaparib 10 µM, 100% = cells with rucaparib alone",122% (inactive)
same,viability,"[15]; at 5 µM, OCI-C5x cells, without rucaparib",131% (inactive)
same,viability,"[15]; at 5 µM, OCI-P5x cells, with rucaparib 20 µM, 100% = cells with rucaparib alone",109% (inactive)
same,viability,"[15]; at 5 µM, OCI-P5x cells, without rucaparib",105% (inactive)
same,remaining NAD,[13],10 nM (inactive)
same,luciferase signal,[14],28 AU (inactive)
same,log fold change Tl+ flux,F380Y,0.057 (inactive)
same,log fold change Tl+ flux,F380Y/beta1,-0.0387 (inactive)
same,log fold change Tl+ flux,F380Y/beta2Delta,-0.0192 (inactive)
